Data taken from PubChem BioAssay (NCATS).
Records with an inconclusive call do not appear. The source made the active and inactive calls. Unless noted, the call rests on the fitted dose curve; in most records, active means well fitted inhibition curve with a large enough effect; inconclusive means small, poorly fitted or top-dose-only effect; inactive means flat fitted curve, though single readings scatter.

Tests used:
[1] = qHTS for identification of novel therapeutic agents for treatment of microphthalmiaassociated transcription factor (MiT) renal cell carcinoma (RCC) (AID 1963991; calls by dose curve; further: potency means the concentration at half of the fitted maximal effect); conditions: CellTiter-Glo, 48 h; for z-score: stronger effect = lower value; for Potency: active = Z-AUC below -0.8 in all three lines
Procedure, shortened: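 Three TFE3-fusion RCC cell lines (UOK109, UOK124, UOK145), 500 cells/well, were exposed to the 1912-compound MIPE 4.0 library for 48 hours at 37 C. Viability was read by CellTiter-Glo luminescence, normalised to DMSO (100%) and empty wells (0%), with 11-concentration curve fits.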

[2] = qHTS drug screen for cell cycle checkpoint inhibitors in PARPi-resistant BRCA-mutant ovarian cancer cell lines. (AID 1963452; calls by dose curve; further: potency means the concentration at half of the fitted maximal effect); conditions: PEO1/OlaR viability, CellTiter-Glo luminescence, 96 h; for Z-AUC: stronger effect = lower value
Procedure, shortened: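 PEO1, PEO4 and PEO1/OlaR ovarian cancer cells, 600 per well, exposed 96 h at 37C to a dilution series. Viability read by CellTiter-Glo luminescence, normalized to DMSO and empty wells; activity summarized as Z-AUC.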

[3] = qHTS profiling for inhibitors of Plasmodium falciparum proliferation (AID 504749);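 further: 0% = DMSO vehicle and full inhibition = artemisinin control; nearly all actives have a fitted effect of over 60% in size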; conditions: P. falciparum in erythrocytes, SYBR Green DNA, 72 h, at 28.7 µM (top of the series)
Procedure, shortened: (§1)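 Each compound contacts P. falciparum-infected red blood cells for 72 h at 37 C; lysis buffer (Tris, EDTA, saponin, Triton X, SYBR Green I) is added and fluorescence measured next morning; values normalized to controls.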

3D7 = test: as above; conditions: P. falciparum in erythrocytes, SYBR Green DNA, 72 h; series mostly up to 28.7 µM
Procedure, shortened: as §1

7G8 = test: as above; conditions: P. falciparum in erythrocytes, SYBR Green DNA, 72 h; series mostly up to 28.7 µM
Procedure, shortened: as §1

AA1029 = test: as above; conditions: P. falciparum in erythrocytes, SYBR Green DNA, 72 h; series mostly up to 28.7 µM
Procedure, shortened: as §1

AS120 = test: as above; conditions: P. falciparum in erythrocytes, SYBR Green DNA, 72 h; series mostly up to 28.7 µM
Procedure, shortened: as §1

ATS189 = test: as above; conditions: P. falciparum in erythrocytes, SYBR Green DNA, 72 h; series mostly up to 28.7 µM
Procedure, shortened: as §1

ATS95 = test: as above; conditions: P. falciparum in erythrocytes, SYBR Green DNA, 72 h; series mostly up to 28.7 µM
Procedure, shortened: as §1

C2A = test: as above; conditions: P. falciparum in erythrocytes, SYBR Green DNA, 72 h; series mostly up to 28.7 µM
Procedure, shortened: as §1

CP185 = test: as above; conditions: P. falciparum in erythrocytes, SYBR Green DNA, 72 h; series mostly up to 28.7 µM
Procedure, shortened: as §1

CP191 = test: as above; conditions: P. falciparum in erythrocytes, SYBR Green DNA, 72 h; series mostly up to 28.7 µM
Procedure, shortened: as §1

CP192 = test: as above; conditions: P. falciparum in erythrocytes, SYBR Green DNA, 72 h; series mostly up to 28.7 µM
Procedure, shortened: as §1

CP194 = test: as above; conditions: P. falciparum in erythrocytes, SYBR Green DNA, 72 h; series mostly up to 28.7 µM
Procedure, shortened: as §1

CP201 = test: as above; conditions: P. falciparum in erythrocytes, SYBR Green DNA, 72 h; series mostly up to 28.7 µM
Procedure, shortened: as §1

CP211 = test: as above; conditions: P. falciparum in erythrocytes, SYBR Green DNA, 72 h; series mostly up to 28.7 µM
Procedure, shortened: as §1

CP215 = test: as above; conditions: P. falciparum in erythrocytes, SYBR Green DNA, 72 h; series mostly up to 28.7 µM
Procedure, shortened: as §1

[4] = TFE3-RCC UOK109 viability, measured here: UOK109 Z-AUC
[5] = TFE3-RCC viability, measured here: UOK124 Z-AUC
[6] = TFE3-RCC viability, measured here: UOK145 Z-AUC
[7] = measured here: PEO1 parental Z-AUC

For `NC1CCC(Nc2nc(Nc3ccc(C(=O)N4CCCCC4)cc3)c3ncn(-c4cccc(F)c4)c3n2)CC1` (stereo unspecified), the z-score [1, 4] was 0.32, the z-score [1, 5] was 0.539 and the z-score [1, 6] was 0.657.

`O=C(O)C=Cc1ccc(O)c(O)c1` gave a z-score [1, 4] of 1.03, a z-score [1, 5] of 0.19 and a z-score [1, 6] of 0.564.

In the case of `Cc1cnc(C(=O)O)c[n+]1[O-]`, the Z-AUC [2] is reported as -0.768 (inactive), the Z-AUC [2, 7] is reported as -0.301 and the Z-AUC ([2]; measured here: PEO4 Z-AUC) is reported as -0.6. The z-score [1, 4] was 1.58, the z-score [1, 5] was 0.716 and the z-score [1, 6] was 0.578. For the same compound, the activity, negative = inhibition ([3]; parasite line A) was -1.49% (inactive), the activity, negative = inhibition ([3]; parasite line B) was -8.14% (inactive) and the outcome (3D7) was “inactive”. For the same compound, the Potency (7G8) was “inactive”, the outcome (AA1029) was “inactive” and the Potency (AS120) was “inactive”. The Potency (ATS189) was “inactive”, the outcome (ATS95) was “inactive” and the outcome (C2A) was “inactive”. For the same compound, the outcome (CP185) was “inactive”, the Potency (CP191) was “inactive” and the Potency (CP192) was “inactive”. The Potency (CP194) was “inactive”, the outcome (CP201) was “inactive” and the Potency (CP211) was “inactive”. The Potency (CP215) was “inactive”.

Compound `O=C(OCC#CCSc1nnc(-c2cccc3ccccc23)o1)c1cc2ccccc2s1` has a z-score [1, 4] of 0.144, a z-score [1, 5] of 0.66 and a z-score [1, 6] of 0.162.

With `CCCCCN(C)CCC(O)(P(=O)(O)O)P(=O)(O)O` the Z-AUC [2] was 0.387 (inactive), the Z-AUC [2, 7] was 1.32 and the Z-AUC ([2]; measured here: PEO4 Z-AUC) was 1.05. It also gave a z-score [1, 4] of 0.34, a z-score [1, 5] of 0.128 and a z-score [1, 6] of 0.245. For the same compound, the activity, negative = inhibition ([3]; parasite line A) was 13.8% (inactive), the activity, negative = inhibition ([3]; parasite line B) was 15.2% (inactive) and the outcome (3D7) was “inactive”. The Potency (7G8) was “inactive”, the outcome (AA1029) was “inactive” and the Potency (AS120) was “inactive”. The Potency (ATS189) was “inactive”, the outcome (ATS95) was “inactive” and the outcome (C2A) was “inactive”. The outcome (CP185) was “inactive”, the Potency (CP191) was “inactive” and the Potency (CP192) was “inactive”. The Potency (CP194) was “inactive”, the outcome (CP201) was “inactive” and the Potency (CP211) was “inactive”. The Potency (CP215) was “inactive”.

In the case of `NC[C@@H]1O[C@@H](O[C@H]2[C@@H](O)[C@H](O[C@@H]3[C@@H](O)[C@@H](N)C[C@H](N)[C@H]3O[C@H]3O[C@H](CN)[C@@H](O)[C@@H](O)[C@H]3N)O[C@H]2CO)[C@H](N)[C@@H](O)[C@@H]1O`, the z-score [1, 4] is reported as 1.35, the z-score [1, 5] is reported as 0.643 and the z-score [1, 6] is reported as 1.63.

For `O=C(O)C(O)Cc1ccc(O)c(O)c1` (stereo unspecified), the Z-AUC [2] was 0.82 (inactive), the Z-AUC [2, 7] was 1.05 and the Z-AUC ([2]; measured here: PEO4 Z-AUC) was 0.735. For the same compound, the z-score [1, 4] was 0.888, the z-score [1, 5] was 1.07 and the z-score [1, 6] was 1.23.

`COc1ccc2c3c1OC1C[C@@H](O)C=C[C@@]31CCN(C)C2` (stereo partly specified) showed a z-score [1, 4] of 0.657, a z-score [1, 5] of 0.378 and a z-score [1, 6] of -0.117.

For `CC(C)n1nc(-c2ccc3oc(N)nc3c2)c2c(N)ncnc21`, the Potency [2] was 871 nM (active), the Z-AUC [2, 7] was -1.21 and the Z-AUC ([2]; measured here: PEO4 Z-AUC) was -1.54. The Potency ([1]; TFE3-RCC UOK109 viability) was 37.2 nM (active), the z-score [1, 4] was -2.39 and the z-score [1, 5] was -2.58. It also gave a z-score [1, 6] of -3.7.

Compound `CN(C)c1cc(NC(=O)CNC(C)(C)C)c(O)c2c1C[C@@H]1C[C@H]3[C@H](N(C)C)C(=O)C(C(N)=O)=C(O)[C@@]3(O)C(=O)C1=C2O` has a z-score [1, 4] of 1.85, a z-score [1, 5] of 0.166 and a z-score [1, 6] of 0.881.

`C[C@]12CC[C@@H]3c4ccc(O)cc4CC[C@H]3[C@H]1C[C@@H](O)[C@H]2O` gave a z-score [1, 4] of 1.3, a z-score [1, 5] of 0.473 and a z-score [1, 6] of 0.59.

Compound `C[N+]1(C)[C@@H]2CC(OC(=O)[C@H](CO)c3ccccc3)C[C@H]1[C@H]1O[C@@H]12` (stereo partly specified) has a z-score [1, 4] of 0.318, a z-score [1, 5] of 0.652 and a z-score [1, 6] of 0.553.

Compound `C=C1C(=O)OC2C=C(C)CCC=C(C)CCC12` (stereo unspecified) has a z-score [1, 4] of 0.459, a z-score [1, 5] of 0.643 and a z-score [1, 6] of 0.399.

For `COc1cc(N2CCC(N3CCN(C)CC3)CC2)ccc1Nc1ncc(Cl)c(Nc2ccccc2S(=O)(=O)C(C)C)n1`, the Z-AUC [2] was -0.172 (inactive), the Z-AUC [2, 7] was -0.594 and the Z-AUC ([2]; measured here: PEO4 Z-AUC) was -0.618. The Potency ([1]; TFE3-RCC UOK109 viability) was 14800 nM (active), the z-score [1, 4] was -1.55 and the z-score [1, 5] was -1.62. The z-score [1, 6] was -1.41.

`O=c1ccn([C@@H]2O[C@H](CO)[C@H](O)[C@H]2O)c(=O)[nH]1` showed a z-score [1, 4] of 0.533, a z-score [1, 5] of 0.584 and a z-score [1, 6] of 0.624.

In the case of `C[C@@H]1CCN(C(=O)CC#N)C[C@H]1N(C)c1ncnc2[nH]ccc12`, the z-score [1, 4] is reported as -0.116, the z-score [1, 5] is reported as 0.39 and the z-score [1, 6] is reported as -0.115.

In the case of `O=C1NC(=O)C(c2ccccc2)(c2ccccc2)N1`, the activity, negative = inhibition ([3]; parasite line A) is reported as 3.02% (inactive), the activity, negative = inhibition ([3]; parasite line B) is reported as -26.3% (inactive) and the outcome (3D7) is reported as “inactive”. The Potency (7G8) was “inactive”, the outcome (AA1029) was “inactive” and the Potency (AS120) was “inactive”. For the same compound, the Potency (ATS189) was “inactive”, the outcome (ATS95) was “inactive” and the outcome (C2A) was “inactive”. For the same compound, the outcome (CP185) was “inactive”, the Potency (CP191) was “inactive” and the Potency (CP192) was “inactive”. For the same compound, the Potency (CP194) was “inactive”, the outcome (CP201) was “inactive” and the Potency (CP211) was “inactive”. For the same compound, the Potency (CP215) was “inactive”.

Work on `Nc1ncnc2c1ncn2[C@@H]1O[C@H](CO)C[C@@H]1O` yielded a z-score [1, 4] of 0.12, a z-score [1, 5] of 0.223 and a z-score [1, 6] of 0.00458.
